Assay outcomes: PubChem BioAssay, The Scripps Research Institute Molecular Screening Center
HTR5A inv ctr = inverse agonist of human HTR5A in OPRM1-OPRD1 counter-screen | P47898 | HTR5A cell line, luminescence, inverse agonism | inhibition, % at 9.3 µM | 0.083% of 340,000 active; in the data active = inhibition mostly above about 23%, no sharp cut-off; inactive = mostly below about 18%;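 also: 0% = cells with DMSO and 100% = no-cell wells with DMSO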
Target sequence (P47898 whole entry, looked up): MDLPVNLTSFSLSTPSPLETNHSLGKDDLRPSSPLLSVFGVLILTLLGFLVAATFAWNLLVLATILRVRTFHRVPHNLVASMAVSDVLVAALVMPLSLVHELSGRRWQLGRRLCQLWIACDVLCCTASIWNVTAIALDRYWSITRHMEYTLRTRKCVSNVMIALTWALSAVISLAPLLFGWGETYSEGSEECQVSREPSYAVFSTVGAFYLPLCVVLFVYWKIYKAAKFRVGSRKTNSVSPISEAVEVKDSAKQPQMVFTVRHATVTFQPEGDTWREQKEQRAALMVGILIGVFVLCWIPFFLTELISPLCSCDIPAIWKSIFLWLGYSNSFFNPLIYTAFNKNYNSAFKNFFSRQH
MOR-DOR inv ag-1 = inverse agonist of human OPRM1-OPRD1 heterodimerization | P35372+P41143 | cell-based MOR-DOR heterodimer luminescence, inverse agonism | inhibition, % at 9.3 µM | 0.21% of 340,000 active; in the data active = inhibition above about 22%, passing the limit was not always enough;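 also: 0% = cells with DMSO and 100% = wells without cells with DMSO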
MOR-DOR ag-1 = OPRM1-OPRD1 heterodimerization agonism; cells, luminescence; activation, % at 9.3 µM; 0.3% of 340,000 active; AID 504326;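 also: 0% = vehicle-treated cells and 100% = reference agonist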
HTR5A ag ctr = counter-screen for OPRM1-OPRD1 agonists: human HTR5A agonism; AID 504692; activation, % at 9.3 µM; HTR5A agonist assay, luminescence, cell-based; P47898; 0.61% of 340,000 active; in the data active = activation mostly above about 9.5%, no sharp cut-off; inactive = mostly below about 7.6%;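 also: 0% = cells with vehicle only and 100% = reference agonist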
MOR-DOR inv ag-2 = inverse agonist of OPRM1-OPRD1 heterodimerization in HTR5A counter-screen | shares compounds with HTR5A inv ctr | U2OS counter-screen cells, complementation luminescence | inhibition, % at 9.3 µM | 190 tested, under 10 active | AID 504912; call rule not given here;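 also: 0% = cells with DMSO and 100% = wells without cells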
HTR5A inv confrm = confirmation of human HTR5A inverse agonists | shares compounds with HTR5A inv ctr | HTR5A-expressing cells, inverse agonism, luminescence | inhibition, % at 9.3 µM | 190 tested, under 10 active; call rule not given here;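 also: 0% = cells with DMSO and 100% = no cells with DMSO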
MOR-DOR ag-2 = opioid heterodimer agonism, HTR5A counter-screen. shares compounds with HTR5A ag ctr. U2OS counter-screen cells, complementation luminescence, 3 h. activation, % at 9.3 µM. 13% of 800 active
HTR5A ag confirm = HTR5A (human) agonism, confirmation. shares compounds with HTR5A ag ctr. 17% of 800 active. HTR5A agonist cell assay, luminescence. activation, % at 9.3 µM. AID 504915; in the data active = activation above about 17%;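 also: 0% = cells with vehicle only and 100% = full reference agonist response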
Active calls of the source: *; / = no result shown; ! = not confirmed by another sample. An excerpt weighted towards active compounds, which were near 1.1% of everything screened. Rule as the data show it, unless noted: active = activation above about 18%; inactive = the rest.

SMILES | HTR5A inv ctr | MOR-DOR inv ag-1 | MOR-DOR ag-1 | HTR5A ag ctr | MOR-DOR ag-2 | HTR5A ag confirm | others
CC(C)CNc1nc(Oc2ccc(=O)[nH]n2)nc(N(C)C)n1 | 4 | 10 | -2 | -4 | / | /
CC(C)(C)OC(=O)C[C@@H]1C/C=C\C[C@@H](CC(=O)NCCO)C(=O)N2CCC[C@H]2COC1=O | -39 | 11 | -2 | 0 | / | /
Cc1cccc(-n2nc3c(c2NC(=O)C(C)C)CSC3)c1 | 2 | 15 | -3 | -1 | / | /
COC(=O)c1cccc(NC(=O)Cn2nnc3ccccc32)c1 | 0 | 9 | -2 | -1 | / | /
C/C(=N\NC(=S)NCc1ccccc1)c1ccc2ccccc2c1OC(F)F | 54* | -11 | 2 | -22 | / | / | MOR-DOR inv ag-2=-24;HTR5A inv confrm=4
CC1(C)CC(=O)C2=C(C1)N(C1CCCCC1)C(=O)C2(O)C(F)(F)F (stereo not drawn) | -3 | 9 | -2 | 1 | / | /
O=C(CCC(=O)OCc1cccc([N+](=O)[O-])c1)Nc1ccccc1Cl | 11 | 18 | -4 | -5 | / | /
Cc1nn(C)c(C(=O)Nc2ccn(C34CC5CC(CC(C5)C3)C4)n2)c1[N+](=O)[O-] | -30 | -5 | 1 | 7 | / | /
Cc1cc(OCCn2nc(C(=O)O)c3ccccc3c2=O)ccc1C(C)C | -55 | -21 | 3 | 20* | -2 | -9
COc1ccc(Nc2nnc(Cc3ccccc3)c(=O)[nH]2)c(OC)c1 | -31 | -14 | 2 | 17* | 4 | -1
COC(=O)c1c(NC(NC(=O)c2ccccc2)(C(F)(F)F)C(F)(F)F)sc2c1CCN(C)C2 | 6 | 0 | 0 | 3 | / | /
COc1cc2nc(C3CCC3)nc(N3CCN(c4ccccn4)CC3)c2cc1OC | 52* | 8 | -1 | 1 | / | / | MOR-DOR inv ag-2=-23;HTR5A inv confrm=-2
Cn1nccc1C(=O)c1ccc(Cl)cc1 | -16 | 18 | -4 | 6 | / | /
Cc1c(CCOC(=O)C2C3CC4CC(C3)CC2C4)sc[n+]1CC(=O)c1ccc(Br)cc1 (stereo not drawn) | -42 | -10 | 2 | 18*! | 18 | 2
COc1cc(/C=C2/SC(=NCc3ccccc3)N(Cc3ccccc3)C2=O)ccc1O | 23 | 4 | -1 | -9 | / | /
NC(=O)c1ccc(NC(=O)CN2CCOCC2)cc1 | 34* | 6 | -1 | -9 | / | / | MOR-DOR inv ag-2=43*;HTR5A inv confrm=22
C=CCc1cccc2cc(C(=O)N3CCN(C(=O)c4ccccc4)CC3)c(=O)oc12 | -48 | 2 | 0 | 16* | 0 | -4
CCc1cc[n+](-c2nc3ccccc3nc2C(=C=[N-])C#N)cc1 | -43 | -33 | 8 | 16* | 2 | 4
CCn1c(-c2ccc(-c3ccccc3)cc2)c[nH]c1=S | 33* | 0 | 0 | -10 | / | / | MOR-DOR inv ag-2=-309;HTR5A inv confrm=-11
COC(=O)c1sc(NC(=O)CSc2nc3nc(C)cc(C)n3n2)c(C(=O)OC)c1C | 10 | 1 | 0 | 9 | / | /
CC(C)N=c1scc(-c2cccs2)n1/N=C/c1ccc(O)c(O)c1O | -8 | -78 | 15 | 14* | 20* | 4
Cc1oc(-c2ccccc2F)nc1CS(=O)(=O)CC(=O)N1CCCCCC1 | -13 | 1 | 0 | 0 | / | /
CCCc1nc2oc3c(NCCN4CCOCC4)ncnc3c2c2c1CCCC2 | -3 | 19 | -3 | 0 | / | /
CCOc1cc(/C=N/NC(=O)c2cccs2)cc([N+](=O)[O-])c1O | 25* | 22 | -4 | -9 | / | / | MOR-DOR inv ag-2=55*;HTR5A inv confrm=-4
Cc1ccc(O)c(NC(=S)NC(=O)c2ccccc2Cl)c1 | 21* | 13 | -2 | -8 | / | / | MOR-DOR inv ag-2=4;HTR5A inv confrm=-19
SMILES | HTR5A inv ctr | MOR-DOR inv ag-1 | MOR-DOR ag-1 | HTR5A ag ctr | MOR-DOR ag-2 | HTR5A ag confirm | others
CC(C)(c1ccccc1)c1ccc(OCCN2CCOCC2)cc1 | -54 | -4 | 1 | 14* | 128* | 1
COc1ccc(CNC(=O)CCCNC(=O)c2ccc(Cl)cc2)cc1OC | -16 | 5 | -1 | 4 | / | /
CCCNC(=O)COC(=O)CCC(=O)c1cccs1 | 8 | 18 | -4 | 0 | / | /
COc1ccc(/C=N/NC(=O)c2ccn[nH]2)cc1COc1ccc(Cl)cc1Cl | -67 | -44 | 7 | 26* | 1 | -1
Cc1ccc(-c2cc(C(=O)Nc3ccc(S(=O)(=O)Nc4ncccn4)cc3)c3ccccc3n2)cc1 | -9 | -2 | 0 | -2 | / | /
S=C(NCCc1ccccc1)N/N=C/c1cccc(Cl)c1Cl | -7 | -1 | 0 | 3 | / | /
O=C(Cc1ccccc1)NC1CCS(=O)(=O)C1 (stereo not drawn) | -21 | 11 | -2 | 7 | / | /
CN1CCN(CC(=O)n2c3c(c4ccccc42)CCCC3)CC1 | -17 | -17 | 3 | 7 | / | /
CCc1ccc(-c2cc(C(=O)Nc3ccc(S(=O)(=O)NC(C)=O)cc3)c3ccccc3n2)cc1 | -51 | 12 | -2 | 21* | 10 | -3
O=C(CN1CCN(Cc2ccc(F)cc2Cl)C1=O)NCCc1ccccc1 | -46 | 5 | -1 | 16* | 9 | 3
CNCc1cc(Br)c(OCC(=O)Nc2ccccc2OC)c(OC)c1 | -11 | 2 | 0 | 4 | / | /
Cc1ccc(C(=O)NC(C)c2ccc(F)cc2)cc1 (stereo not drawn) | 1 | 2 | 0 | 0 | / | /
CN(C)c1ccc(/C=C/c2ccc3ccccc3[n+]2C)cc1 | 29* | 23 | -4 | -11 | / | / | MOR-DOR inv ag-2=-2;HTR5A inv confrm=28
C=CCn1c(Cc2cccc3ccccc23)n[nH]c1=S | 28* | -4 | 1 | -8 | / | / | MOR-DOR inv ag-2=2;HTR5A inv confrm=2
CCn1c(N2CCN(S(=O)(=O)c3ccc(Cl)cc3)CC2)nc2ccccc21 | -41 | -20 | 4 | 16* | 3 | -1
CN1CCN(S(=O)(=O)c2ccc(NC(=O)Nc3cccc(Cl)c3)cc2)CC1 | -89 | -33 | 6 | 17* | 8 | 7
CCOC(=O)c1cn(CC)c2c(ccc3ccccc32)c1=O | -8 | -5 | 1 | 2 | / | /
Cc1n[nH]c(=S)n(NC(=O)CC(=O)Nn2c(=S)[nH]nc(C)c2=O)c1=O | 65* | -17 | 3 | -24 | / | / | MOR-DOR inv ag-2=-85;HTR5A inv confrm=16
O=[N+]([O-])c1ccc(S(=O)(=O)Nc2cccc(-c3ccc(N4CCOCC4)nn3)c2)cc1 | 43* | -35 | 5 | -1 | / | / | MOR-DOR inv ag-2=-21;HTR5A inv confrm=-13
NC(=O)c1ccccc1NC(=O)CCCc1ccccc1 | 8 | 18 | -4 | -2 | / | /
Cc1ccc2cccc(OCC(=O)N(C)CC(=O)Nc3ccc(F)cc3)c2n1 | -41 | 19 | -5 | 16* | 1 | 2
O=C(NNC(=O)c1ccc(Br)o1)c1ccc(NS(=O)(=O)c2cccs2)cc1 | -4 | 14 | -4 | -4 | / | /
O=C(COc1ccc2c(C(F)(F)F)cc(=O)oc2c1)Nc1ccc(N2CCOCC2)cc1 | -6 | 16 | -3 | -2 | / | /
Cc1noc(/C=C/c2ccco2)c1S(=O)(=O)N1CCC(C(=O)NCc2ccco2)CC1 | 27* | 13 | -3 | -10 | / | / | MOR-DOR inv ag-2=-9;HTR5A inv confrm=-8
O=C(OCc1nnn(Cc2ccccc2)c1-c1c(COC(=O)c2ccccc2)nnn1Cc1ccccc1)c1ccccc1 | -4 | 21 | -5 | 4 | / | /
